# Assay results as given in PubChem BioAssay (NCATS).
# Where “and” joins values, the source holds several entries; their conditions need not be identical. Equal entries are not always repeated. Inconclusive results are not listed. A call without a number means that no potency is given here. Calls of active or inactive are those of the source. Unless noted, the call rests on the fitted dose curve; in most records, active means well fitted curve in the direction sought with a large enough effect; inconclusive means small, poorly fitted or top-dose-only effect, or another doubt; inactive means no such curve, though single readings can be large; an effect the other way counts as inactive or inconclusive.
# Key:
# [1] = Validation of Assay for Modulators of Lamin A Splicing (AID 1459; active means well fitted curve in the direction sought with a large enough effect in the signal ratio; the % refers to the signal ratio;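 further: cells exposed to compound for two days before reading; ratio rise marks activators and ratio drop marks inhibitors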)
# Procedure, shortened: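 Splicing correction is reported by an EGFP-containing lamin A minigene in stably transfected S3 HeLa cells, while DsRed2 controls for viability and nonspecific signal. Cells are exposed to compounds for 48 hrs before the GFP over RFP ratio is taken.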
# [2] = qHTS Assay for Lipid Storage Modulators (AID 1519; calls by dose curve); conditions: Drosophila S3 cells, BODIPY lipid droplet/cell ratio, laser cytometry, cells loaded with oleic acid
# Procedure, shortened: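 Cells seeded at 5,000 per well were treated with compounds over a concentration series and loaded with oleic acid (400 uM, as added). Lipid droplet fluorescence (488 nm excitation, 500-530 nm channel) was read by laser-scanning cytometry and normalized to 20 uM Triacsin C.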
# [3] = target: DNA repair nuclease/redox regulator APEX1 (Homo sapiens) (UniProt P27695); assay: qHTS Validation Assay for Inhibitors of the Human Apurinic/apyrimidinic Endonuclease 1 (APE1) (AID 1705;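 further: TAMRA fluorescence gain over two minutes as APE1 cuts a quenched THF abasic duplex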)
# Sequence of DNA repair nuclease/redox regulator APEX1 (Homo sapiens) (P27695 whole entry, looked up): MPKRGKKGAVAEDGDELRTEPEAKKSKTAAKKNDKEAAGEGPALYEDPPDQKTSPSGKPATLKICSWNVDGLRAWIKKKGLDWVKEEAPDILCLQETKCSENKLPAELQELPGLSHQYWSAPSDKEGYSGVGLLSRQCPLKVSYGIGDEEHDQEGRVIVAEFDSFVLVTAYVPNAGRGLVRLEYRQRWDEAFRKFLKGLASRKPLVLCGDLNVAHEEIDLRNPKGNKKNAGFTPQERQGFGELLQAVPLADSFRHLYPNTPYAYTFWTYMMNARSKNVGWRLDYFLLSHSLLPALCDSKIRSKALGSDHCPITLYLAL
# Procedure, shortened: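 Endonuclease activity of human APE1 is followed as dequenching when the enzyme incises a tetrahydrofuran abasic site in a short duplex labelled 5'-TAMRA/3'-BHQ-2 (50 nM final), after 15 min enzyme–compound preincubation at room temperature.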
# [4] = Counterscreen for APE1 Inhibitors: Fluorescent Dye Displacement Validation Assay (AID 1707)
# Procedure, shortened: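 Assay buffer: Tris-HCl pH7.5 with 50mM NaCl, 2 mM MgCl2, 0.01% Tween-20. Dye 250 nM, duplex 50 nM final. Readout: decrease in ThO endpoint fluorescence, 480 nm excitation, 540 nm emission.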
# [5] = target: Alpha-galactosidase A (Homo sapiens) (UniProt P06280); assay: Counterscreen for Glucocerebrosidase Inhibitors: qHTS Assay for Human alpha-Galactosidase at pH 4.5 (AID 992)
# Sequence of Alpha-galactosidase A (Homo sapiens) (P06280 whole entry, looked up): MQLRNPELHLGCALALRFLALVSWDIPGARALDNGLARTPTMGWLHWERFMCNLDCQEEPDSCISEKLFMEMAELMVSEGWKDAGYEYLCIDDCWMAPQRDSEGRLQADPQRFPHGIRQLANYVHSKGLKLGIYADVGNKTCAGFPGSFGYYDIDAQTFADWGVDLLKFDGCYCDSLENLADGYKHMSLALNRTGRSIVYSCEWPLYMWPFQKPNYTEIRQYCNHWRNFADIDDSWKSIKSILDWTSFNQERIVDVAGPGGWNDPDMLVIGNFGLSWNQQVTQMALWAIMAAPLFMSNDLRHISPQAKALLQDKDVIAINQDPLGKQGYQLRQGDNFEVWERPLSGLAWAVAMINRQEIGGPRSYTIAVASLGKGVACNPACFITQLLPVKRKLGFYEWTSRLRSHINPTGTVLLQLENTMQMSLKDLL
# Procedure, shortened: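 Concentration-response curves (0.7 nM to 77 uM final) were modeled with the Hill equation to give AC50. Reactions: 2 nM enzyme, 80 uM fluorogenic alpha-galactoside, pH 4.5 citric acid buffer, 20 min, room temperature.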
# [6] = target: alpha-glucosidase (Oryza sativa, rice) (UniProt Q653V4); assay: Counterscreen for Glucocerebrosidase Inhibitors: qHTS Assay for Rice alpha-Glucosidase at pH 5.0 (AID 997)
# Procedure, shortened: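 Rice alpha-glucosidase (4 nM final) with 400 uM 4-methylumbelliferyl-alpha-D-glucopyranoside in citrate buffer pH 5.0, 20 min at room temperature, stopped at pH 10; fluorescence 365/440 nm, compounds 0.7 nM–77 uM, AC50 from Hill fits.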
# [7] = measured here: cell count channel max response
# [8] = measured here: lipid channel max response
smiles,measurement,setting,value
COc1cc2nc(N3CCN(C(=O)C4CCCO4)CC3)nc(N)c2cc1OC (configuration not stated),outcome,[1],inactive
same,"activity change, negative = inhibition",[2]; at 57.5 µM (top of the series),0.288% (inactive)
same,max response,[2]; [7],-1.5%
same,max response,[2]; [8],-3.7%
same,Potency,[3],inactive
same,Potency,[4],inactive
Cc1cc2c(s1)Nc1ccccc1N=C2N1CCN(C)CC1,"activity change, negative = inhibition",[2]; at 57.5 µM (top of the series),13.5% (inactive)
same,max response,[2]; [7],-2.56%
same,max response,[2]; [8],9.09%
Nc1nc(Cl)nc2c1ncn2[C@H]1C[C@H](O)[C@@H](CO)O1,"activity change, negative = inhibition",[2]; at 57.5 µM (top of the series),-3.99% (inactive)
same,max response,[2]; [7],-0.0923%
same,max response,[2]; [8],-3.39%
O=C(NC(Cc1cc(=O)[nH]c2ccccc12)C(=O)O)c1ccc(Cl)cc1 (configuration not stated),"activity change, negative = inhibition",[2]; at 57.5 µM (top of the series),11.1% (inactive)
same,max response,[2]; [7],17.3%
same,max response,[2]; [8],35%
CCC1=C(C)CN(C(=O)NCCc2ccc(S(=O)(=O)NC(=O)NC3CCC(C)CC3)cc2)C1=O (configuration not stated),"activity change, negative = inhibition",[2]; at 25.7 µM (top of the series),-0.769% (inactive)
same,max response,[2]; [7],-5.01%
same,max response,[2]; [8],-5.89%
Cc1nc2n(c(=O)c1CCN1CCC(c3noc4cc(F)ccc34)CC1)CCCC2,outcome,[5],inactive
same,outcome,[6],inactive
same,outcome,[1],inactive
same,Potency,[3],inactive
same,Potency,[4],inactive
CCN(CCO)CCCC(C)Nc1ccnc2cc(Cl)ccc12 (configuration not stated),"activity change, negative = inhibition",[2]; at 57.5 µM (top of the series),5.88% (inactive)
same,max response,[2]; [7],13.5%
same,max response,[2]; [8],23.6%
CCCCc1ccc2nc(NC(=O)OC)[nH]c2c1,"activity change, negative = inhibition",[2]; at 25.7 µM (top of the series),1.84% (inactive)
same,max response,[2]; [7],-4.18%
same,max response,[2]; [8],-2.48%
O=C1c2c(O)cc(O)cc2OC(c2ccc(O)c(O)c2)C1O (configuration not stated),outcome,[1],inactive
same,"activity change, negative = inhibition",[2]; at 57.5 µM (top of the series),0.956% (inactive)
same,max response,[2]; [7],37.7%
same,max response,[2]; [8],36.5%
same,Potency,[3],inactive
same,Potency,[4],inactive
CC1Cc2ccccc2N1NC(=O)c1ccc(Cl)c(S(N)(=O)=O)c1 (configuration not stated),"activity change, negative = inhibition",[2]; at 57.5 µM (top of the series),7.15% (inactive)
same,max response,[2]; [7],9.62%
same,max response,[2]; [8],23.5%
CN1C(C(=O)Nc2ccccn2)=C(O)c2sccc2S1(=O)=O,"activity change, negative = inhibition",[2]; at 25.7 µM (top of the series),-0.44% (inactive)
same,max response,[2]; [7],-5.92%
same,max response,[2]; [8],-4.62%
CN(C)CCCC1(c2ccc(F)cc2)OCc2cc(C#N)ccc21 (configuration not stated),outcome,[1],inactive
same,Potency,[3],inactive
same,Potency,[4],inactive
Nc1nc(OCc2ccccc2)c2[nH]cnc2n1,outcome,[5],inactive
same,outcome,[6],inactive
same,outcome,[1],inactive
same,Potency,[3],inactive
same,Potency,[4],inactive
O=C(CCc1ccc(O)cc1)c1c(O)cc(O)cc1O,outcome,[5],inactive
same,outcome,[6],inactive
same,outcome,[1],inactive
same,"activity change, negative = inhibition",[2]; at 57.5 µM (top of the series),10.4% (inactive)
same,max response,[2]; [7],5.8%
same,max response,[2]; [8],18.1%
same,Potency,[3],inactive
same,Potency,[4],inactive
C[C@H](Cc1ccc(O)c(O)c1)[C@@H](C)Cc1ccc(O)c(O)c1,outcome,[5],inactive
same,outcome,[6],inactive
same,outcome,[1],inactive
same,Potency,[3],inactive
CN(C)CCc1c[nH]c2ccc(Cn3cncn3)cc12,"activity change, negative = inhibition",[2]; at 57.5 µM (top of the series),3.43% (inactive)
same,max response,[2]; [7],14.1%
same,max response,[2]; [8],22%
O=C(NCC1CCCCN1)c1cc(OCC(F)(F)F)ccc1OCC(F)(F)F (configuration not stated),outcome,[1],inactive
same,Potency,[3],inactive
same,Potency,[4],inactive
CC1(C)NC(=O)N(c2ccc([N+](=O)[O-])c(C(F)(F)F)c2)C1=O,outcome,[5],inactive
same,outcome,[6],inactive
same,outcome,[1],inactive
same,"activity change, negative = inhibition",[2]; at 57.5 µM (top of the series),-13.9% (inactive) and -13.7% (inactive)
same,max response,[2]; [7],-10.4% and -26.6%
same,max response,[2]; [8],-19.8% and -35.1%
same,Potency,[3],inactive
same,Potency,[4],inactive
CCOc1cc(CC(=O)N[C@@H](CC(C)C)c2ccccc2N2CCCCC2)ccc1C(=O)O,"activity change, negative = inhibition",[2]; at 25.7 µM (top of the series),0.216% (inactive)
same,max response,[2]; [7],-5.3%
same,max response,[2]; [8],-9.52%
OC(CN1CCN(c2cccc(Cl)c2)CC1)C(c1ccccc1)c1ccccc1 (configuration not stated),outcome,[1],inactive
same,Potency,[3],inactive
same,Potency,[4],inactive
O=C1c2ccccc2-c2n[nH]c3cccc1c23,outcome,[5],inactive
same,outcome,[6],inactive
same,outcome,[1],inactive
same,"activity change, negative = inhibition",[2]; at 57.5 µM (top of the series),2.36% (inactive)
same,max response,[2]; [7],-6.85%
same,max response,[2]; [8],-4.08%
same,Potency,[4],inactive
Cc1cc(=O)oc2cc(O)ccc12,"activity change, negative = inhibition",[2]; at 25.7 µM (top of the series),0.949% (inactive)
same,max response,[2]; [7],-7.84%
same,max response,[2]; [8],-11.2%
C[C@@H](N)C1CCC(C(=O)Nc2ccncc2)CC1 (some centres not stated),outcome,[1],inactive
same,"activity change, negative = inhibition",[2]; at 57.5 µM (top of the series),2.12% (inactive)
same,max response,[2]; [7],-4.26%
same,max response,[2]; [8],-0.634%
same,Potency,[3],inactive
same,Potency,[4],inactive
CC(=O)N1CCN(c2ccc(OC[C@H]3CO[C@](Cn4ccnc4)(c4ccc(Cl)cc4Cl)O3)cc2)CC1,outcome,[5],inactive
same,outcome,[6],inactive
same,outcome,[1],inactive
same,Potency,[3],inactive
same,Potency,[4],inactive
